Test results reported in the supplement of paper PMC11732987, “Enantioselective OTUD7B fragment discovery through chemoproteomics screening and high-throughput optimisation” (Communications Chemistry, 2025).

Key:
Assay in all cases: log2 ratio of Biotin-Ahx-Ub-VS probe labelling (fragment/DMSO); higher = less target engagement (more negative = stronger competition), active = hit call of the paper (q ≤ 0.05, log2 ratio ≤ -1)
Conditions in all cases: compound concentration: 200 uM; treatment time: 3 h
USP34 = USP34 (UniProt Q70CQ2)
USP34, sequence (Q70CQ2 whole entry, the tested form may be a part): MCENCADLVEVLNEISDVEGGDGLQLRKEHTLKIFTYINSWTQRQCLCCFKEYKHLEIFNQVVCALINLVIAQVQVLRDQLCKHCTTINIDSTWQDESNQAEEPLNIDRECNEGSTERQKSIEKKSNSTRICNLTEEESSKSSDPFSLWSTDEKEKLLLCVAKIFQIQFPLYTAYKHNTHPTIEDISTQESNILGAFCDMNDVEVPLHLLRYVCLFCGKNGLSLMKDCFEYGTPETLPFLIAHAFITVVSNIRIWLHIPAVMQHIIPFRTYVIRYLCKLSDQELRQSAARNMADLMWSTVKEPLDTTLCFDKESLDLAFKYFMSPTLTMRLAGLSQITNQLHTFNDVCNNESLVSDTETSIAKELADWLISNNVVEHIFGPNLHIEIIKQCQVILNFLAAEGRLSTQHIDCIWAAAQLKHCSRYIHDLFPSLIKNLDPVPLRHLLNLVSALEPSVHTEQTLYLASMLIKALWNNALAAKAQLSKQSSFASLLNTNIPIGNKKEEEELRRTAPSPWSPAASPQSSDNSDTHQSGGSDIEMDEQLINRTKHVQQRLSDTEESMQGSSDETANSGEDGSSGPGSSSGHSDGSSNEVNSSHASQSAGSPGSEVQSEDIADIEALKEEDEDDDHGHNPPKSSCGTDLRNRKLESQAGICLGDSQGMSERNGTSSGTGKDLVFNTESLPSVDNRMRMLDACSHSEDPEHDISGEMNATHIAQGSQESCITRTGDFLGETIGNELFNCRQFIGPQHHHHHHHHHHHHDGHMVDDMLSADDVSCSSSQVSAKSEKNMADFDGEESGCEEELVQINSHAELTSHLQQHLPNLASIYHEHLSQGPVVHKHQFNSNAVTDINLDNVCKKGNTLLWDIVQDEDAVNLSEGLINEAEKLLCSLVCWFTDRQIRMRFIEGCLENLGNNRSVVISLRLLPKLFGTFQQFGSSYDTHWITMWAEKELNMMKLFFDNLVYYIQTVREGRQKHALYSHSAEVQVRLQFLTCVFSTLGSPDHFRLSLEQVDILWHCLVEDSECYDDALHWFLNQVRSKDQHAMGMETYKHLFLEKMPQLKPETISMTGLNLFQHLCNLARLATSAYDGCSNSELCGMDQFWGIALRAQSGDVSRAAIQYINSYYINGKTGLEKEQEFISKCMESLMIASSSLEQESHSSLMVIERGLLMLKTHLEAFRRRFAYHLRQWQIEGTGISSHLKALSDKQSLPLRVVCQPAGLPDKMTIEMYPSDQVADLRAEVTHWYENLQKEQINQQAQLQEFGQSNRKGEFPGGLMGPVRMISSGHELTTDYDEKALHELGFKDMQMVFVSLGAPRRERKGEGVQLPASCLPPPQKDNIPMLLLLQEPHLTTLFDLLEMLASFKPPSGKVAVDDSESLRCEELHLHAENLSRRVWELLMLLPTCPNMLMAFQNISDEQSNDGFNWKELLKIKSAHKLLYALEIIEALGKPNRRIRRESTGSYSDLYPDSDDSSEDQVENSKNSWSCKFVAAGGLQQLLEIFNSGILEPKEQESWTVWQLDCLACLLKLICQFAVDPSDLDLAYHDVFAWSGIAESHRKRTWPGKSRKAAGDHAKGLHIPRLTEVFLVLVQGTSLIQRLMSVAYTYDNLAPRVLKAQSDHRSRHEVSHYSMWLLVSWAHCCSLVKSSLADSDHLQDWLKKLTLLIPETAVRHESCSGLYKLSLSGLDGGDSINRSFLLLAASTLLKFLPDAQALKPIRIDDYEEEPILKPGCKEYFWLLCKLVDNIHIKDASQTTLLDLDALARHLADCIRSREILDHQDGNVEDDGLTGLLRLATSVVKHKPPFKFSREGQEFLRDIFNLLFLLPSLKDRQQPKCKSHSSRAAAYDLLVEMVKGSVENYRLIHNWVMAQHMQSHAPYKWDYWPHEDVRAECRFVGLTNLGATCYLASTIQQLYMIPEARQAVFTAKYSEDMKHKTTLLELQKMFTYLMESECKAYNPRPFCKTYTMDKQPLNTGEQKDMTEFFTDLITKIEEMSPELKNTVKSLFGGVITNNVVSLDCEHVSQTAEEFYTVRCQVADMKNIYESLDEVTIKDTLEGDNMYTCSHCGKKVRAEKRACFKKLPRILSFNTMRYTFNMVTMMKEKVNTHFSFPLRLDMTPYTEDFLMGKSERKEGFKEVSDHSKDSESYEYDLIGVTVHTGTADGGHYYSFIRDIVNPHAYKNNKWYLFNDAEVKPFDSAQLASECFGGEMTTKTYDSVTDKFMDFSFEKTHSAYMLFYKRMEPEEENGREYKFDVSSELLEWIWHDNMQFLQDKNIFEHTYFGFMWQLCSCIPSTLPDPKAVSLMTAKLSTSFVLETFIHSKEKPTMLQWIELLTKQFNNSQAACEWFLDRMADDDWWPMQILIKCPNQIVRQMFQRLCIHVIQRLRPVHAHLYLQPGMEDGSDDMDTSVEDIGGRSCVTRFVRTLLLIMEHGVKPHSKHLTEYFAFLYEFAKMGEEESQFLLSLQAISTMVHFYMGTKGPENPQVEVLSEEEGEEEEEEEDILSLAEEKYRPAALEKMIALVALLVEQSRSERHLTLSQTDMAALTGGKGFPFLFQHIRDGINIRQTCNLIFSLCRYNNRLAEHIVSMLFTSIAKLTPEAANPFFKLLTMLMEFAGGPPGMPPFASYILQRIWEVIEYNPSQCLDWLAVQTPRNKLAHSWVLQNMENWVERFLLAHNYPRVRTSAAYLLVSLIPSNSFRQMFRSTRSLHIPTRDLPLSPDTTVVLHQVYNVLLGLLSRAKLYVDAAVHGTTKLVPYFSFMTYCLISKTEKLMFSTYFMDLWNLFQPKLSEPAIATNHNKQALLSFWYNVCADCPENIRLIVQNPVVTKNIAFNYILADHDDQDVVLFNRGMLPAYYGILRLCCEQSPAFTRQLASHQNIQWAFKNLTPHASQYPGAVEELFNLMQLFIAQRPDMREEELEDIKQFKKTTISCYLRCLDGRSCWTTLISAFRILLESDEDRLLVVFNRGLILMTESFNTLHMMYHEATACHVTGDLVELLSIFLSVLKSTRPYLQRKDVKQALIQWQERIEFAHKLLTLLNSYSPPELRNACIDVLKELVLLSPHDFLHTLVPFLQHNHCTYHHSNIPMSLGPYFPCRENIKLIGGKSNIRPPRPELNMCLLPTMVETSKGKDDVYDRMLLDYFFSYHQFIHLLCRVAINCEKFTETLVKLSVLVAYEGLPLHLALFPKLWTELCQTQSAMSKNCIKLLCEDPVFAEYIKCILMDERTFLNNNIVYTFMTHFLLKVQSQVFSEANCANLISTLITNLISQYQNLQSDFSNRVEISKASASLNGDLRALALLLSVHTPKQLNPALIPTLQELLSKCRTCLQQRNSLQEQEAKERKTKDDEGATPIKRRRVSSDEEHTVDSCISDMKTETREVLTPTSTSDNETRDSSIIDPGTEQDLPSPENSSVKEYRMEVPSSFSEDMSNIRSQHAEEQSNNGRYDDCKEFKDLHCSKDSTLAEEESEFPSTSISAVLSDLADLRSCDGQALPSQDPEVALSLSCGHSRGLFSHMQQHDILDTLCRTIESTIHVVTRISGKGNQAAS
How it was run: (§1)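 Labelled DUBs from HEK293T lysate were NeutrAvidin-enriched, digested with LysC and trypsin, and run by diaPASEF LC-MS/MS. Before that, each 495 µg sample in Tris/CHAPS/IGEPAL buffer with protease inhibitors was treated in triplicate with fragment at 200 µM or vehicle for 3 h, then with Biotin-Ahx-Ub-VS at 0.5 µM final for 1 h. Values are average log2 ratios of fragment over vehicle by unpaired t-test, based on global-median-normalised Spectronaut label-free quantities from proteins with ≥2 unique peptides.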

USP36 = target: T1, USP36 (UniProt Q9P275)
T1 sequence (whole entry): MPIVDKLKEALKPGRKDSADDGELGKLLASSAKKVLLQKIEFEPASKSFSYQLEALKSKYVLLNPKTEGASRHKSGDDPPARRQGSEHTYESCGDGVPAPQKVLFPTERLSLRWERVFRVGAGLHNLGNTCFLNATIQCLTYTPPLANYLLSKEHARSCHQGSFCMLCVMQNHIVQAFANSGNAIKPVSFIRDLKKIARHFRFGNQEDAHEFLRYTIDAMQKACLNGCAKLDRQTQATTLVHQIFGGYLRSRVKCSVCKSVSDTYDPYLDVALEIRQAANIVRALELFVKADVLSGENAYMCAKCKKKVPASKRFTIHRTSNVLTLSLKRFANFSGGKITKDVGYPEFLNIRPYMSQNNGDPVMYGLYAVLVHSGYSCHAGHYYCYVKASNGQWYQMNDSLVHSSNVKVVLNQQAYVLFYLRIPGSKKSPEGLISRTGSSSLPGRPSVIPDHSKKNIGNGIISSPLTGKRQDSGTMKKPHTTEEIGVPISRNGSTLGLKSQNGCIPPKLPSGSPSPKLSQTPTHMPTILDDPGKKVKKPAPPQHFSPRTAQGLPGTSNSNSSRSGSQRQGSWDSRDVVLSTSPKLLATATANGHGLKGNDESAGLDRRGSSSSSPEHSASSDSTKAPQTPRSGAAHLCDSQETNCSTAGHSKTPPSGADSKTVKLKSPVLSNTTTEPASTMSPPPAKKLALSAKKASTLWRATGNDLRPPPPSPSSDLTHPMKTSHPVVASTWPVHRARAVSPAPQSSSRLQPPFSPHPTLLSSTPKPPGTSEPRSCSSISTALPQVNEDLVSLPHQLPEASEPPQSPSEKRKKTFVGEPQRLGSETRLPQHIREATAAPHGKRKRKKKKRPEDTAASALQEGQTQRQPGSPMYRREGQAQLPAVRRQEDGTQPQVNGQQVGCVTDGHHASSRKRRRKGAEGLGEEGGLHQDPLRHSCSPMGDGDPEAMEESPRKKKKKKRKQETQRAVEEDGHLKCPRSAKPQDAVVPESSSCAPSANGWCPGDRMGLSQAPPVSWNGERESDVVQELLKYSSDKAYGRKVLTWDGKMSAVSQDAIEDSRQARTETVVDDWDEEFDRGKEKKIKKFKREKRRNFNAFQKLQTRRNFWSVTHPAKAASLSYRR
How it was run: as §1

USP38 = target: T2, USP38 (UniProt Q8NB14)
T2 sequence (whole entry): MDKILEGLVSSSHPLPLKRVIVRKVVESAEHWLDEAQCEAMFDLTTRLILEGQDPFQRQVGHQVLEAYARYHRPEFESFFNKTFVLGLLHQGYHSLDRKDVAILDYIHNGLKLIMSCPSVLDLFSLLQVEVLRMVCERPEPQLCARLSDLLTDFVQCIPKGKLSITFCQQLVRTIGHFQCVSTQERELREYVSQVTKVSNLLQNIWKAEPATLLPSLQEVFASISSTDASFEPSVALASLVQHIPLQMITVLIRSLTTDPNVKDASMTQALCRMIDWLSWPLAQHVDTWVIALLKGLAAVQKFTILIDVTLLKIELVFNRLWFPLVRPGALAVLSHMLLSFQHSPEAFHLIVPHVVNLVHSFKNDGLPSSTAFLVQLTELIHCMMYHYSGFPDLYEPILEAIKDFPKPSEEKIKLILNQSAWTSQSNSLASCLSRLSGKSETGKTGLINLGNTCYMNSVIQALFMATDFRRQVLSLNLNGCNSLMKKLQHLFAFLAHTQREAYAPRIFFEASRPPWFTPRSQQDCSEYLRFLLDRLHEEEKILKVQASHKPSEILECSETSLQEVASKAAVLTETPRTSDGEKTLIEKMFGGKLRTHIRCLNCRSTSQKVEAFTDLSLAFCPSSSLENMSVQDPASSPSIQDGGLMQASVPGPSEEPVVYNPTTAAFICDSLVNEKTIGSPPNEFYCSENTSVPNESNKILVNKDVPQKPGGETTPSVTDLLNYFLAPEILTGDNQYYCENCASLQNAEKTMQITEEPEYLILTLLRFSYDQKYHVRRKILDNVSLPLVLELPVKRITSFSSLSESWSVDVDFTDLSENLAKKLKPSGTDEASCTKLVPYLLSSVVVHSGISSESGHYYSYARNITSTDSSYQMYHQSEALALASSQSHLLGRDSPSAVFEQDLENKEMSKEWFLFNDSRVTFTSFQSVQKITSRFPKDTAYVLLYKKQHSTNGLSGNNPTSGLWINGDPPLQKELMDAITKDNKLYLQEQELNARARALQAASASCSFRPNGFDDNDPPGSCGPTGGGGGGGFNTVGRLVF
How it was run: as §1

USP39 = target: T3, USP39 (UniProt Q53GS9)
T3 sequence (whole entry): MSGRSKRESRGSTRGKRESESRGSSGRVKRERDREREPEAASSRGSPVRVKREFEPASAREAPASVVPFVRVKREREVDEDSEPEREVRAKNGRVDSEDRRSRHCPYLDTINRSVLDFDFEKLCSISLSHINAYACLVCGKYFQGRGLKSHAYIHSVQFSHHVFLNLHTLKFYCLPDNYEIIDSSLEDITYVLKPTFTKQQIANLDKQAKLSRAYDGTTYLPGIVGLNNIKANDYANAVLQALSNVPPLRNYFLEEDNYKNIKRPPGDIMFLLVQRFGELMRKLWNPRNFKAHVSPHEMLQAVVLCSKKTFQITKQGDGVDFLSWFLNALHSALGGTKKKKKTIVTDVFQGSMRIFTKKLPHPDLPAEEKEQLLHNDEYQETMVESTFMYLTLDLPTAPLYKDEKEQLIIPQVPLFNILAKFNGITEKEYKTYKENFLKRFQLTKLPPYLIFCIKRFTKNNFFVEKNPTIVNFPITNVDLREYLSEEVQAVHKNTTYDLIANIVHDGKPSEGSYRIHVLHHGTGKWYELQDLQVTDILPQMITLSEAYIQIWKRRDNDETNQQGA
How it was run: as §1

USP4 = target: T4, USP4 (UniProt Q13107)
T4 sequence (whole entry): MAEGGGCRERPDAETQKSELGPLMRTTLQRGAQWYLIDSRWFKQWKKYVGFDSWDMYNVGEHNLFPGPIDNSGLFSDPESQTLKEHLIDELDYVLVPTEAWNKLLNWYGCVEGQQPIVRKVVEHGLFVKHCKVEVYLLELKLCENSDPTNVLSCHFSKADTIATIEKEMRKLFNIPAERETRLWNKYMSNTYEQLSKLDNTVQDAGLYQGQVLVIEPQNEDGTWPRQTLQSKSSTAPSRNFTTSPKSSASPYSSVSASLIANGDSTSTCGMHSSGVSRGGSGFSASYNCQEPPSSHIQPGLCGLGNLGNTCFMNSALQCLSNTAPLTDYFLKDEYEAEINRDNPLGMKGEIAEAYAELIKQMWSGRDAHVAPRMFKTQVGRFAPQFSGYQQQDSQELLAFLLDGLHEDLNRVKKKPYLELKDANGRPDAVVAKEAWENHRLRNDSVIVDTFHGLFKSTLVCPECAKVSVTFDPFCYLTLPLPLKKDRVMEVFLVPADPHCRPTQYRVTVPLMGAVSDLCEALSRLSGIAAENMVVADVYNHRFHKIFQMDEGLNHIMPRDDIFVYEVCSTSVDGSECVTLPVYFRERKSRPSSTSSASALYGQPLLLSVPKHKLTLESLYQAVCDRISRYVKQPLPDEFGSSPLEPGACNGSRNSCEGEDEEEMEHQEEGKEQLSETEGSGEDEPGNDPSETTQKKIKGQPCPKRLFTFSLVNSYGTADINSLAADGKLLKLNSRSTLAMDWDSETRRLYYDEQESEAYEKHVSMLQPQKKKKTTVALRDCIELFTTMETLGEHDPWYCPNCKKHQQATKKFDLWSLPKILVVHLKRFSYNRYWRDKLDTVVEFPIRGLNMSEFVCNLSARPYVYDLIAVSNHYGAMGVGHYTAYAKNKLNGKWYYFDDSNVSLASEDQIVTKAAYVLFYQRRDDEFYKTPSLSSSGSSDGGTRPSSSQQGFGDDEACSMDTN
How it was run: as §1

Measured: log2 ratio of Biotin-Ahx-Ub-VS probe labelling

O=C(CCl)Nc1cc(Cl)ccc1C(=O)O
inactive: USP34 0.243 | USP36 0.209 | USP38 0.105 | USP39 0.562 | USP4 0.12
